# RE007 growth inh – less growth of the S. pombe RE007 Vpr strain. hit rate 0.21% among 360,000. Potency, µM (doses to about 92.2 µM), for the others: at the highest dose activity change, negative = less growth, usual class: inhibitors. AID 651644. S. pombe RE007 Vpr strain, BacTiter-Glo ATP luminescence, 24 h; active means well fitted falling curve with a large enough effect; inconclusive means small, poorly fitted or top-dose-only effect; inactive means no such curve, though single readings can be large or run the other way; further: potency means the concentration at half of the fitted maximal effect; on the % scale 0 is the no-effect control and ±100 the full control effect; nearly all actives have a fitted effect of over 50% in size
#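 Fission yeast RE007 carrying one integrated HIV-1 vpr copy, seeded at OD 0.01 in PMG+AL medium with 23 nL pinned compound. Grown 24 h at 30 degrees; viability read by BacTiter-Glo luminescence after 5 min.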
# Tb PYK inh – blocks Trypanosoma brucei pyruvate kinase; TbPYK enzyme, Kinase-Glo Plus ATP luminescence, 45 min; hit rate 0.12% among 410,000; AID 624173; Potency, µM (series often up to 76.8 µM), without a hit: top-dose activity, negative = inhibition, usual class: inhibitors; further: potency means the concentration at half of the fitted maximal effect; on the % scale 0 is the no-effect control and ±100 the full control effect; nearly all actives have a fitted effect of over 50% in size
#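 ADP (130 uM final) triggers the TbPYK reaction after compound addition; incubation is 45 min at room temperature. Kinase-Glo Plus is then added and luminescence imaged. Normalized data are fitted to concentration-effect curves.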
# Shiga inhibitor – inhibitors of Shiga toxin in Vero cells | Vero cells, Shiga toxin protein synthesis inhibition reporter | inhibition, % at 38.7 µM | hit rate 9.2% among 290,000 | AID 2315; in the data active means inhibition mostly above about 28%, no sharp cut-off; inactive means mostly below about 43%; further: 0% is about no effect
# Cycloheximide cs – affects cycloheximide protein synthesis inhibition readout, counter-screen; cell reporter, cycloheximide protein synthesis inhibition counterscreen; hit rate 12% among 300,000; AID 2314; max response, %; in the data active means max response mostly above about 13%, no sharp cut-off; inactive means mostly below about 14%; further: read at 38.3 µM for the half of the compounds with a filed dose; 0% is about no effect
# LmPK inhibitor – inhibitors of Leishmania mexicana pyruvate kinase; purified LmPK, Kinase-Glo ATP luminescence, 1 h; Potency, µM (titrated, usually from 57.5 µM), inactives show at the highest dose activity change, negative = inhibition, most hits filed as inhibitors; hit rate 0.37% among 290,000; further: potency means the concentration at half of the fitted maximal effect; on the % scale 0 is the no-effect control and ±100 the full control effect
# Target sequence (Q27686 whole entry, looked up): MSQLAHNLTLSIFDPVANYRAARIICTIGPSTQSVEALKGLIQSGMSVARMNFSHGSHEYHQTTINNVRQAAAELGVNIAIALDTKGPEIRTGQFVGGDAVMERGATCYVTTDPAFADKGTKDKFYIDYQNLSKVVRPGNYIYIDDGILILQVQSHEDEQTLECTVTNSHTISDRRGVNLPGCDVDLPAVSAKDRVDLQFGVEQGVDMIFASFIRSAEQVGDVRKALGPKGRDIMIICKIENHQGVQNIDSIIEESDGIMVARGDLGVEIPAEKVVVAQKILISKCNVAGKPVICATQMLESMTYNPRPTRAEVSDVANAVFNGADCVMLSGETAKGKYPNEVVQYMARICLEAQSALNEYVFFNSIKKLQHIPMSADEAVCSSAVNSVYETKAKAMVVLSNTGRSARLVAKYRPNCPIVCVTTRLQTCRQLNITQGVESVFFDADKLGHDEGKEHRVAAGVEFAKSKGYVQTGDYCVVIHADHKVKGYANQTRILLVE
#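 Purified LmPK (0.1 nM) converted ADP (0.1 mM) to ATP with PEP (0.5 mM) in imidazole buffer pH 7.2 with KCl and MgCl2, 1 h at room temperature. ATP was read by Kinase-Glo luminescence; data normalized to uninhibited and no-enzyme controls.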
# FBPA Giardia inh – Giardia lamblia aldolase inhibition. purified Giardia FBPA. Potency, µM (series often up to 59.6 µM), for inactives: at the highest dose activity, negative = inhibition, actives largely listed as inhibitors. hit rate 0.71% among 290,000. AID 2451; further: potency means the concentration at half of the fitted maximal effect; on the % scale 0 is the no-effect control and ±100 the full control effect; nearly all actives have a fitted effect of over 55% in size
#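 Giardia FBPA (40 nM reagent) was preincubated 10 min at RT with compound (up to 57.5 uM final), then substrate plus GAPDH/TPI/NAD/arsenate coupling system with diaphorase/resazurin was added; resorufin fluorescence (525/598 nm) was read after 20 min.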
# * hit, by the source's call; ? = inconclusive; · = not tested or not shown; [ ] = remark or other dose. This excerpt belongs to a sample that is enriched for hits. Unless noted, the call rests on the fitted dose curve; in most records, active means well fitted curve in the direction sought with a large enough effect; inconclusive means small, poorly fitted or top-dose-only effect, or another doubt; inactive means no such curve, though single readings can be large; an effect the other way counts as inactive or inconclusive.
SMILES,RE007 growth inh,Tb PYK inh,Shiga inhibitor,Cycloheximide cs,LmPK inhibitor,FBPA Giardia inh
CCOc1cccc(OCCOCCN(C)Cc2ccccc2)c1,-13%,2%,-7,-1,-2%,7%
Cc1nnc(NC(=O)C2CCCO2)s1 (configuration not stated),-10%,8%,6,4,4%,-5%
Cc1cccc(N2CCN(C(=O)c3ccc4ncsc4c3)CC2)c1C,0%,-20%,72*,30*,9%,7%
Cc1cccc(-c2nc(C#N)c(N3CCCCC3)o2)c1,-7%,7%,37*,27*,-2%,-3%
CCCCn1nnnc1C1(C)CCC(=O)N1Cc1ccco1 (configuration not stated),10%,8%,·,·,·,·
Cc1ccc(C(=O)OCC(=O)N(Cc2ccccc2)C(C)C)cc1C,2%,-2%,·,·,·,·
Cc1ccc(S(=O)(=O)CCC(=O)NCCN2C(=O)S/C(=C/c3ccc(F)cc3)C2=O)cc1,?,-1%,-1,16*,-1%,-2%
Cc1ccsc1/C=N/Nc1ccc(C(=O)O)cc1,-7%,-15%,4,-3,1%,-7%
CS(=O)(=O)N1CCC(Oc2ccccc2C(=O)NC(C2CC2)C2CC2)CC1,-7%,-6%,45*,16,5%,4%
COc1ccc(Nc2nc(N)c3ccccc3n2)c(OC)c1,-17%,1%,45*,34*,-2%,?
O=C(CCc1ccccc1)NNC(=O)Nc1cccc(Cl)c1,-2%,2%,36,17*,-3%,-1%
COc1ccc(N/C=C\C(=O)c2ccc3c(c2)OCO3)cc1OC,?,-4%,24*,67*,-2%,1%
CCOC(=O)C1=C(C(=O)OCC)N(CC)CCC1=O,6%,-9%,·,·,·,·
COc1ccc(-n2c(C)cc(C(=O)CCl)c2C)cc1,-48%,-2%,-6,11,-7%,1%
O=C(NCc1cccc(F)c1)C1CCC(=O)N(CCc2cccc(F)c2)C1 (configuration not stated),-9%,-2%,13,20*,1%,·
O=C(CCSc1ccccc1)Nc1nccs1,-12%,-6%,36,19*,-5%,-2%
Cc1cccc(C)c1-n1ncc(C(=O)N2CCN(c3ccccc3)CC2)c1C1CCN(C(=O)OC(C)(C)C)CC1,·,0%,·,·,·,·
CC(C)OC(=O)CSc1nc2ccccc2s1,-13%,12%,64*,49*,-15%,-3%
CC(=O)CC1c2ccccc2C=C(c2ccsc2)N1c1ccc(-c2cccs2)cc1 (configuration not stated),-7%,2%,·,·,·,·
CCCCC1=CC2=CC(=O)C(C)(OC(=O)c3ccc(Cl)nc3)C(=O)C2=CO1 (configuration not stated),·,·,·,·,·,-9%
CC(=O)Nc1ccc(C(=O)Nc2cccc(S(=O)(=O)N(C)c3ccccc3)c2)cc1,20%,2%,·,·,·,·
COc1ccccc1/C=C/CN1CCCC(CO)(Cc2cccc(Cl)c2)C1 (configuration not stated),-25%,2%,47*,9,-3%,-1%
Cc1ccc(-n2[nH]c(C)c(C=NCc3ccncc3)c2=O)cc1,-30%,5%,53*,39*,-14%,2%
Cc1ccc(-c2cn3cccnc3n2)cc1NC(=O)Cc1ccccc1,·,3%,·,·,·,·
CCCOc1ccc(/C(O)=C2/C(=O)C(=O)N(CCCn3ccnc3)C2c2ccco2)cc1 (configuration not stated),1%,-18%,28,28*,-2%,0%
O=C(Nc1ccccc1)c1cc(-c2ccccc2Cl)no1,?,-26%,122*,47*,-9%,-4%
C/C(Cc1ccccc1)=N\NC(=O)c1cccnc1,-7%,1%,9,13,6%,4%
COc1ccc(-c2cc(C(=O)OCC(=O)N(C)C)c3ccccc3n2)cc1,?,4%,30,26*,5%,7%
CC1(C)CN=C(Nc2ccccc2C(F)(F)F)S1,-4%,2%,30,-1,-2%,7%
CCc1sc(C(=O)Nc2nc(-c3ccccn3)cs2)cc1C,?,-8%,·,·,·,·

# Screening data from PubChem BioAssay.
